# From publication PMC4242493, “Sequence specificity incompletely defines the genome-wide occupancy of Myc”
# In all, about 33,000 sequences were measured (“normalized occupancy”: median about 0.075, highest 2% from about 0.095 on). The full list was thinned out, with the highest values kept by preference.
# Target: MaxL homodimer (Homo sapiens, UniProt P61244 1-160)
# Experiment: universal protein-binding microarray (PBM); PBS-based mixture, 10 nM His-tagged protein dimer, 2% milk, 200 ng/uL BSA, 50 ng/uL salmon testes DNA, 0.02% TX-100; detection with Alexa 488 anti-His antibody;; high values mean tight binding
# Settings: protein: recombinant; tags: C-terminal His-tag (pET21a); chain copies: 2; dsDNA, one strand shown
# Summary of the method: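 Arrays of the 'all 10-mer' universal design (Agilent 4 x 44 K) were exposed to 10 nM His-tagged protein dimer, stained with 10 ng/μL fluorophore-conjugated anti-His antibody and read on a GenePix 4400A to give a fluorescence intensity for each 8-mer. Binding occupancy is each intensity divided by the highest-ranked intensity.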
# Chain of MaxL homodimer (P61244 whole entry): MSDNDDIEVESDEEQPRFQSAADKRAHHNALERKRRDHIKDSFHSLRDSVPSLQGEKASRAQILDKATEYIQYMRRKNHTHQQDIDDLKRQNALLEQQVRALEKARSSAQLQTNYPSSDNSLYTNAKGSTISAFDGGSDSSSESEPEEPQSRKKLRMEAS
row,Sequence,binding signal
1,CACGCACA,0.0923 normalized occupancy
2,CGTACGGC,0.0778 normalized occupancy
3,GACGGCGA,0.0752 normalized occupancy
4,GATGCTAA,0.0749 normalized occupancy
5,ACCTAACC,0.0792 normalized occupancy
6,ACTCTGAA,0.0737 normalized occupancy
7,GACATGAA,0.0775 normalized occupancy
8,AGGAATTG,0.0797 normalized occupancy
9,CAATGAGC,0.074 normalized occupancy
10,ATATGCGC,0.085 normalized occupancy
11,ATGTCAAT,0.0778 normalized occupancy
12,AGCGTGAA,0.0854 normalized occupancy
13,CCGTACGC,0.072 normalized occupancy
14,ATCATGGC,0.0863 normalized occupancy
15,AGGCATAG,0.0784 normalized occupancy
16,TCATGTAA,0.0936 normalized occupancy
17,AAGTGAGG,0.0763 normalized occupancy
18,GTACGCTA,0.0796 normalized occupancy
19,GGCCAACC,0.0741 normalized occupancy
20,ACACATAC,0.0823 normalized occupancy
21,ATATGGTA,0.0884 normalized occupancy
22,AGTTTGAA,0.0729 normalized occupancy
23,AACCCGTG,0.0816 normalized occupancy
24,AATGCCCC,0.0836 normalized occupancy
25,ACCGTGTA,0.0779 normalized occupancy

row,Sequence,binding signal
1,AAACAAAG,0.0763 normalized occupancy
2,AACACGCT,0.0974 normalized occupancy
3,ATTTTAAC,0.0737 normalized occupancy
4,CTGGTTAC,0.0749 normalized occupancy
5,ATCACGCC,0.0864 normalized occupancy
6,CCGTGCCC,0.0733 normalized occupancy
7,CTTGCGTA,0.0773 normalized occupancy
8,GCCACAGC,0.0723 normalized occupancy
9,AGGTGATG,0.0834 normalized occupancy
10,GTGTGCAA,0.0818 normalized occupancy
11,GACGCATA,0.0777 normalized occupancy
12,AATTCCGA,0.0729 normalized occupancy
13,CCATATGA,0.0926 normalized occupancy
14,ACACGTGC,0.567 normalized occupancy
15,ATGTTTGG,0.0806 normalized occupancy
16,ACAACGTA,0.077 normalized occupancy
17,ACGCGTCC,0.0815 normalized occupancy
18,ATCCACAT,0.0977 normalized occupancy
19,CGGACGCA,0.0735 normalized occupancy
20,AAGCGTTA,0.0738 normalized occupancy
21,ACGTGCGC,0.113 normalized occupancy
22,AGATAGGC,0.078 normalized occupancy
23,ACTCGTCA,0.0793 normalized occupancy
24,GGCGGTGA,0.0725 normalized occupancy
25,ACAGAAGA,0.0734 normalized occupancy

row,Sequence,binding signal
1,AGGCAGTA,0.0728 normalized occupancy
2,CTCGTGAA,0.0894 normalized occupancy
3,ATTGGCAG,0.0726 normalized occupancy
4,AAGCGTTC,0.0728 normalized occupancy
5,AAATAGCA,0.0843 normalized occupancy
6,ACGTGCAG,0.101 normalized occupancy
7,AAAACGAG,0.0747 normalized occupancy
8,ACAACATG,0.0952 normalized occupancy
9,GCACACGC,0.1 normalized occupancy
10,AGGACATA,0.0758 normalized occupancy
11,GAAGTTAC,0.0721 normalized occupancy
12,CCCCCGCG,0.0757 normalized occupancy
13,AGCTCCAA,0.0722 normalized occupancy
14,CTGCCTAA,0.075 normalized occupancy
15,AAGTAGGA,0.0726 normalized occupancy
16,AGAGTGGG,0.0749 normalized occupancy
17,CTCAAATA,0.0761 normalized occupancy
18,CGTGTGTC,0.0936 normalized occupancy
19,ACGTGCAA,0.098 normalized occupancy
20,AAACGCCT,0.073 normalized occupancy
21,CTACGCGC,0.0727 normalized occupancy
22,CATGTCGG,0.088 normalized occupancy
23,CCACATGA,0.134 normalized occupancy
24,AGGCATCC,0.0757 normalized occupancy
25,CATGCGCC,0.111 normalized occupancy

row,Sequence,binding signal
1,ACGTGGCC,0.094 normalized occupancy
2,ACCCATGG,0.0853 normalized occupancy
3,ATGAGCCC,0.0757 normalized occupancy
4,AAGCATGG,0.11 normalized occupancy
5,ATGAGAAA,0.0743 normalized occupancy
6,TCATATGA,0.0914 normalized occupancy
7,TACGAGGA,0.0793 normalized occupancy
8,CCCATGAA,0.0827 normalized occupancy
9,CCGTGCAA,0.078 normalized occupancy
10,ATCGCAAT,0.0728 normalized occupancy
11,AGGTGGTC,0.0855 normalized occupancy
12,AATAACCC,0.0806 normalized occupancy
13,ACACAGGC,0.0789 normalized occupancy
14,AAGCTACG,0.0726 normalized occupancy
15,CAGTGCTC,0.0745 normalized occupancy
16,CACGTACC,0.0843 normalized occupancy
17,AGGATGTA,0.0795 normalized occupancy
18,AAACATTA,0.0779 normalized occupancy
19,AGGCATTC,0.0762 normalized occupancy
20,AACGTGAT,0.11 normalized occupancy
21,GAGGAAGA,0.075 normalized occupancy
22,GAATGCAC,0.0772 normalized occupancy
23,AGGTGTAG,0.0785 normalized occupancy
24,GACAGAGA,0.0724 normalized occupancy
25,CCGAGAGA,0.0728 normalized occupancy

row,Sequence,binding signal
1,AGACCTTA,0.0772 normalized occupancy
2,AACCTACT,0.074 normalized occupancy
3,GATGACTA,0.0757 normalized occupancy
4,AATGCCTA,0.0747 normalized occupancy
5,ACGATTAG,0.0719 normalized occupancy
6,CGACATTC,0.0758 normalized occupancy
7,CAACGTTG,0.083 normalized occupancy
8,CAATGCGA,0.0774 normalized occupancy
9,ACCACGCT,0.123 normalized occupancy
10,ACGTACAG,0.0776 normalized occupancy
11,AATCATGC,0.0958 normalized occupancy
12,GACACCCA,0.0749 normalized occupancy
13,CTTCTATC,0.0768 normalized occupancy
14,CCATGAGG,0.112 normalized occupancy
15,AGGTGTGG,0.0847 normalized occupancy
16,GTAAATCA,0.0784 normalized occupancy
17,AGGTGACG,0.075 normalized occupancy
18,AGCACGCG,0.156 normalized occupancy
19,ATACAACA,0.0788 normalized occupancy
20,CCATAGCC,0.0762 normalized occupancy
21,GGCATGGA,0.0929 normalized occupancy
22,ATCATTCG,0.0804 normalized occupancy
23,AGATGCTA,0.0746 normalized occupancy
24,TATGCGCA,0.0804 normalized occupancy
25,CTCTATGA,0.0732 normalized occupancy

row,Sequence,binding signal
1,CGGTCTCA,0.0736 normalized occupancy
2,GGGTGGGA,0.085 normalized occupancy
3,CGACATGA,0.0858 normalized occupancy
4,GGACGCGA,0.0754 normalized occupancy
5,GCGTGTCA,0.0867 normalized occupancy
6,CTGACTCA,0.0764 normalized occupancy
7,GAACACAA,0.0743 normalized occupancy
8,CTTTACCA,0.0764 normalized occupancy
9,AAGGTGCT,0.0733 normalized occupancy
10,CAACTTAG,0.0721 normalized occupancy
11,ATGTGAAG,0.0891 normalized occupancy
12,CAAATGTA,0.0834 normalized occupancy
13,AGATTTGC,0.0766 normalized occupancy
14,ATCTATTG,0.078 normalized occupancy
15,CCCGTGAG,0.0759 normalized occupancy
16,AAATGTGG,0.088 normalized occupancy
17,CGCGCACA,0.0822 normalized occupancy
18,GACCATGA,0.0823 normalized occupancy
19,ACATGCAA,0.0826 normalized occupancy
20,ACCCACGA,0.0913 normalized occupancy
21,CACGCGCC,0.116 normalized occupancy
22,CGAATTCC,0.0757 normalized occupancy
23,CCACGAGC,0.0889 normalized occupancy
24,GTAATAAA,0.076 normalized occupancy
25,CAACACGC,0.0995 normalized occupancy

row,Sequence,binding signal
1,ACCATTAG,0.0781 normalized occupancy
2,AACCCATA,0.0815 normalized occupancy
3,GGTGCACA,0.078 normalized occupancy
4,AACGCGAA,0.0761 normalized occupancy
5,CTACAGAG,0.0735 normalized occupancy
6,CACGCTAG,0.0976 normalized occupancy
7,CATGTCTC,0.0933 normalized occupancy
8,CTAGTGGC,0.0765 normalized occupancy
9,CAACGCGG,0.0764 normalized occupancy
10,AAAACATA,0.0798 normalized occupancy
11,GATGTTAC,0.0818 normalized occupancy
12,CGCACGAG,0.107 normalized occupancy
13,CAGCTGAA,0.0749 normalized occupancy
14,CACGCGTG,0.17 normalized occupancy
15,GTGAGTCA,0.0793 normalized occupancy
16,GCTAAATA,0.079 normalized occupancy
17,ACACGTTA,0.118 normalized occupancy
18,AGACAGAA,0.0751 normalized occupancy
19,ACCAAGCG,0.0722 normalized occupancy
20,CATGCGTC,0.113 normalized occupancy
21,GCACGTTA,0.104 normalized occupancy
22,ACAACACA,0.0849 normalized occupancy
23,ACTGCCCC,0.0751 normalized occupancy
24,AATCACGG,0.0727 normalized occupancy
25,GGTGTTCA,0.0754 normalized occupancy

row,Sequence,binding signal
1,CCGCGTGC,0.145 normalized occupancy
2,CCGTTCTC,0.0814 normalized occupancy
3,ACATGTCG,0.1 normalized occupancy
4,ACCGTGTG,0.0873 normalized occupancy
5,GGCGTGAC,0.0927 normalized occupancy
6,CAGCATGA,0.106 normalized occupancy
7,CAGCGTGA,0.104 normalized occupancy
8,AACACGTT,0.128 normalized occupancy
9,CACGTGGA,0.768 normalized occupancy
10,TGAATCCA,0.0757 normalized occupancy
11,CGGGTGAC,0.0779 normalized occupancy
12,ACACACGT,0.0986 normalized occupancy
13,ACTTGTAC,0.0751 normalized occupancy
14,CGCATCTC,0.0769 normalized occupancy
15,ACCTCATA,0.0788 normalized occupancy
16,AGAACGTG,0.1 normalized occupancy
17,CTCGTGAC,0.104 normalized occupancy
18,CCTGCACG,0.0845 normalized occupancy
19,GATGGAAC,0.0776 normalized occupancy
20,TACCTAGA,0.073 normalized occupancy
21,AATTAAAT,0.0748 normalized occupancy
22,CCTACAGC,0.0762 normalized occupancy
23,AGTGTTCA,0.0774 normalized occupancy
24,AGACGTTA,0.0775 normalized occupancy
25,AGGGCATA,0.0779 normalized occupancy

row,Sequence,binding signal
1,CATGCACA,0.0961 normalized occupancy
2,ATGTGTGC,0.0957 normalized occupancy
3,CGTCGAAC,0.0719 normalized occupancy
4,CCACGTGA,0.482 normalized occupancy
5,CACATGAA,0.104 normalized occupancy
6,ACAACACG,0.0955 normalized occupancy
7,AATGGTTA,0.0807 normalized occupancy
8,GCGTGGTA,0.111 normalized occupancy
9,TACGCGGA,0.0723 normalized occupancy
10,AAGCAACG,0.0753 normalized occupancy
11,CACGCTTA,0.103 normalized occupancy
12,CACGGCAC,0.078 normalized occupancy
13,GCCGTGCA,0.0768 normalized occupancy
14,GTCAGAGA,0.073 normalized occupancy
15,AGGCACAT,0.098 normalized occupancy
16,CAGGTGGA,0.0861 normalized occupancy
17,AAACTAAC,0.0741 normalized occupancy
18,GACATTGC,0.0757 normalized occupancy
19,CATAAATC,0.0857 normalized occupancy
